Experimental findings from PubChem BioAssay are described below.

Structures are written as SMILES. A number with no mark means an inactive call. Active and inactive are the calls of the source.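 Rule for the calls: active = normalized viability below 100% at a tested concentration; inactive = the rest.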

One experiment in a line: ovarian cancer cell viability with rucaparib, profiling panel, oncology-focused library, rucaparib conditional (AID 1508598). The settings on record: patient-derived ovarian cancer cells, CellTiter-Glo viability, 144 h; at 1.25 µM; OCI-P5x cells; without rucaparib; stronger effect = lower value.
What is called viability is a read-out of living cells in per cent, often relative to untreated cells. For the compound `CNC(=O)c1cc(Oc2ccc(NC(=O)Nc3ccc(Cl)c(C(F)(F)F)c3)c(F)c2)ccn1`, the viability is 117%.
Still for that read-out and setting: under `O=C(CCCCCCC(=O)Nc1ccc([C@H]2O[C@@H](CSc3nc(-c4ccccc4)c(-c4ccccc4)o3)C[C@@H](c3ccc(CO)cc3)O2)cc1)NO` stands 116%; under `CNC(=O)c1cc(COc2nnc(Nc3ccc(Cl)cc3)c3ccoc23)ccn1`, 108%; under `CS(=O)(=O)N1CCc2c(-c3cnc(N)nc3)nc(N3CCOCC3)nc21`, 97% (active).
Same read-out and setting: under `Nc1ccn([C@@H]2O[C@H](CO)[C@@H](O)C2(F)F)c(=O)n1` stands 25.7% (active).

The experiment is the same for the next values; noted with them: patient-derived ovarian cancer cells, CellTiter-Glo viability, 144 h; at 5 µM; OCI-C5x cells; with rucaparib 10 µM; stronger effect = lower value; 100% = cells with rucaparib alone.
Take `CNC(=O)c1cc(Oc2ccc(NC(=O)Nc3ccc(Cl)c(C(F)(F)F)c3)c(F)c2)ccn1`: the viability is 125%.
As for `O=C(CCCCCCC(=O)Nc1ccc([C@H]2O[C@@H](CSc3nc(-c4ccccc4)c(-c4ccccc4)o3)C[C@@H](c3ccc(CO)cc3)O2)cc1)NO`, the viability is 128%.
For `CNC(=O)c1cc(COc2nnc(Nc3ccc(Cl)cc3)c3ccoc23)ccn1`, the viability is 114%.
Still for that read-out and setting: then `CS(=O)(=O)N1CCc2c(-c3cnc(N)nc3)nc(N3CCOCC3)nc21`, with 39.2% (active).
On the same count and under the same terms, then `Nc1ccn([C@@H]2O[C@H](CO)[C@@H](O)C2(F)F)c(=O)n1`, with 14.3% (active).

The experiment is the same for the next values; noted with them: patient-derived ovarian cancer cells, CellTiter-Glo viability, 144 h; at 5 µM; OCI-C5x cells; without rucaparib; stronger effect = lower value.
As for `CNC(=O)c1cc(Oc2ccc(NC(=O)Nc3ccc(Cl)c(C(F)(F)F)c3)c(F)c2)ccn1`, the viability is 105%.
Still for that read-out and setting: under `O=C(CCCCCCC(=O)Nc1ccc([C@H]2O[C@@H](CSc3nc(-c4ccccc4)c(-c4ccccc4)o3)C[C@@H](c3ccc(CO)cc3)O2)cc1)NO` stands 158%; under `CNC(=O)c1cc(COc2nnc(Nc3ccc(Cl)cc3)c3ccoc23)ccn1`, 128%.
Same read-out and setting: then `CS(=O)(=O)N1CCc2c(-c3cnc(N)nc3)nc(N3CCOCC3)nc21`, with 56% (active).
On the same count and under the same terms, then `Nc1ccn([C@@H]2O[C@H](CO)[C@@H](O)C2(F)F)c(=O)n1`, with 14.2% (active).

The experiment is the same for the next values; noted with them: patient-derived ovarian cancer cells, CellTiter-Glo viability, 144 h; at 5 µM; OCI-P5x cells; with rucaparib 20 µM; stronger effect = lower value; 100% = cells with rucaparib alone.
In the case of `CNC(=O)c1cc(Oc2ccc(NC(=O)Nc3ccc(Cl)c(C(F)(F)F)c3)c(F)c2)ccn1`, the viability was 80.9% (active).
On the same count and under the same terms, under `O=C(CCCCCCC(=O)Nc1ccc([C@H]2O[C@@H](CSc3nc(-c4ccccc4)c(-c4ccccc4)o3)C[C@@H](c3ccc(CO)cc3)O2)cc1)NO` stands 21.1% (active).
`CNC(=O)c1cc(COc2nnc(Nc3ccc(Cl)cc3)c3ccoc23)ccn1`: the viability is 103%.
Same read-out and setting: under `CS(=O)(=O)N1CCc2c(-c3cnc(N)nc3)nc(N3CCOCC3)nc21` stands 16% (active).
Still for that read-out and setting: under `Nc1ccn([C@@H]2O[C@H](CO)[C@@H](O)C2(F)F)c(=O)n1` stands 42.3% (active).
